The values that follow come from PubChem BioAssay.

As a reminder, the inhibition is how much of the control response was suppressed.

The source made the active and inactive calls. The rule behind the calls is not given here.

Sequence of Pantothenate synthetase (Mycobacterium tuberculosis (strain ATCC 25618 / H37Rv)) (P9WIL5 whole entry, looked up): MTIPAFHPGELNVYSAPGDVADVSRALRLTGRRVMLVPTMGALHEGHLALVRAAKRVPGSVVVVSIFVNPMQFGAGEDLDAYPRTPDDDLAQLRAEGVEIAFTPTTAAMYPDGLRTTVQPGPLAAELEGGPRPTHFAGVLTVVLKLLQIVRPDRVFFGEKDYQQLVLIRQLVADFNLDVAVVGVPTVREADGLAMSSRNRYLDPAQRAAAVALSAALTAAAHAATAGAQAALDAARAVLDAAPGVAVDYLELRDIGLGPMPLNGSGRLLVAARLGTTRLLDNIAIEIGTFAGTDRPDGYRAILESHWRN

The assay has as its target Pantothenate synthetase (Mycobacterium tuberculosis (strain ATCC 25618 / H37Rv)) (UniProt P9WIL5). The experiment in a line: Coupled enzyme confirmation of inhibitors against recombinant Mtb PanC (AID 375).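 Note: 0% = full reaction with vehicle and 100% = no enzyme background.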 To be noted: coupled enzyme assay; at 10 µM, stronger effect = higher value.
As for `CCOC(=O)CN1C(=O)C2(OCCCO2)c2ccccc21`, the inhibition is 1% (inactive).
As for `COC(=O)CCc1c(C)c(C#N)c2nc3ccccc3n2c1N1CCCC1`, the figure is 0% (inactive).
`CCCCNC(=O)Nc1ccnn1C1CCCCC1`: the inhibition was 1% (inactive).
`Oc1ccc(-c2onc(C(F)(F)F)c2-c2cscn2)c(O)c1`: the inhibition is 2% (inactive).
In the case of `Cc1cc(N=Cc2cc(Br)ccc2O)no1`, the inhibition was 6% (inactive).
In the case of `Cn1c(=O)c2c(nc(CN3CCN(c4ccccc4F)CC3)n2CCN2CCOCC2)n(C)c1=O`, the inhibition is 0% (inactive).
Consider `C#CCSc1nc(-c2cccs2)ccc1C#N`, for which the inhibition was 0% (inactive).
Regarding `C=CS(=O)(=O)c1ccc(Oc2ccc(S(=O)(=O)C=C)cc2)cc1`, the inhibition was 10% (inactive).
Under `COc1ccccc1N1CCN(C(=O)C(Cc2ccccc2)NC(=O)C2CCCCC2)CC1` (stereo not given) stands 5% (inactive).
As for `CCOC(=O)CCC(=O)Nc1ccc(S(=O)(=O)N2CCCC2)cc1`, the figure is 0% (inactive); as for `Cn1c(=O)c(=O)n(C)c2cc(S(=O)(=O)N3CCN(c4cccc(C(F)(F)F)c4)CC3)ccc21`, 9% (inactive); as for `CCn1c(=S)sc2nc(C)sc21`, 1% (inactive).
In the case of `COC(=O)c1ccc(C(=O)OC)c(NC(=O)Nc2ccc3c(c2)OCO3)c1`, the inhibition was 0% (inactive).
Turning to `COc1ccc(C(=O)Nc2ccc(Cl)c(Cl)c2)c(OC)n1`, the inhibition is 0% (inactive).
Take `CN(C)S(=O)(=O)c1ccc(S(=O)(=O)N(Cc2ccco2)Cc2ccccc2Cl)cc1`: the inhibition is 3% (inactive).
On to `COC(=O)Cc1cc(=O)n(-c2ccccc2)[nH]1`, for which the inhibition is 0% (inactive).
As for `CN(CCNC(=O)c1ccc(N2CCCC2=O)cc1)CCc1ccccc1`, the figure is 0% (inactive); as for `O=C(CN1C(=O)c2cccc3cccc1c23)NCC1CCCO1` (stereo not given), 5% (inactive); as for `CC(O)c1n(C)c(Cl)c[n+]1C` (stereo not given), 3% (inactive).
`CC1=C(C(=O)OC(C)C)C(c2cccc(F)c2)n2ncnc2N1` (stereo not given): the inhibition is 2% (inactive).
For the compound `Cc1ccc2c(C(=O)CN3CCSCC3)c(C)[nH]c2c1`, the inhibition was 0% (inactive).
`CCc1nnc(NC(=O)c2ccc(S(=O)(=O)N(CC(C)C)CC(C)C)cc2)o1`: the inhibition is 0% (inactive).
As for `O=C(C1CCCN1S(=O)(=O)c1cccc2cccnc12)N1CCn2c1nc1ccccc12` (stereo not given), the inhibition is 6% (inactive).
In the case of `Cc1cc(C)n(-c2ccc(N3CCOCC3)nn2)n1`, the inhibition was 0% (inactive).
Consider `COc1ccc(C)cc1S(=O)(=O)Nc1cccnc1`, for which the inhibition was 0% (inactive).
As for `Clc1cccc(-c2nnc3sc(-c4ccccc4)nn23)c1`, the inhibition is 0% (inactive).
As for `COCCn1c(=O)[nH]c2cc(C(=O)NCc3cccnc3)ccc2c1=O`, the figure is 2% (inactive).
With `CC(C)Cc1nc2oc3c(N4CCN(CCO)CC4)ncnc3c2c2c1CCCC2`, the inhibition is 0% (inactive).
Under `COc1ccccc1-c1nc2n(n1)C(c1ccc(Cl)cc1)C(C(N)=O)=C(C)N2` (stereo not given) stands 0% (inactive); under `COc1cccc(C2CC(=O)Nc3cc4c(cc32)OCCO4)c1OC(C)C` (stereo not given), 1% (inactive); under `COc1cccc(C(=O)CN2CCC(NC(=O)NC3CCCCC3)CC2)c1`, 6% (inactive).
For `Cc1sc2nc(SCC(=O)N3CCN(CCO)CC3)n(-c3ccccc3)c(=O)c2c1C`, the inhibition was 6% (inactive).
As for `CCN(CC)C(=O)c1sc2nc(-c3cccs3)cc(-c3cccs3)c2c1N`, the figure is 0% (inactive).
Under `Cc1cccc(N2CCN(C(=O)Cn3nc(Cc4ccncc4)c4ccccc4c3=O)CC2)c1C` stands 4% (inactive).
Turning to `CC1(C)C(=O)Nc2ccccc2N1C(=O)COC(=O)Cn1cnc2ccccc2c1=O`, the inhibition was 0% (inactive).
With `Cc1c(Cl)cccc1Nc1ccccc1C(=O)O`, the inhibition was 1% (inactive).
With `CCOc1ccc(NC(=O)CN2C(=O)C3CCCN3C2=O)cc1` (stereo not given), the inhibition is 0% (inactive).
In the case of `CCOc1ccccc1NC(=O)CCN1CCN(S(=O)(=O)c2ccc(Br)cc2)CC1`, the inhibition is 0% (inactive).
`COc1ccc(Cl)cc1NC(=O)c1oc(C)nc1C`: the inhibition was 4% (inactive).
Take `CCC(C)NC(=O)CCNS(=O)(=O)c1ccc(Br)cc1` (stereo not given): the inhibition is 0% (inactive).
